According to publication PMC7862700, “An all-to-all approach to the identification of sequence-specific readers for epigenetic DNA modifications on cytosine”:

Key:
Assay in all cases: DAPPL (digital affinity profiling via proximity ligation, sequencing); 10 mM Tris-HCl pH 7.5, 50 mM NaCl, 1 mM DTT, 4% glycerol, room temperature, 30 min; GST-TFs on glutathione beads, 16-mer random dsDNA library, 0.1% formaldehyde crosslink after washing; high values mean tight binding
Details in all cases: protein: recombinant; tags: N-terminal GST; dsDNA, one strand shown
[1] = target: T1, FLI1 (Homo sapiens, UniProt Q01543 1-452)
T1 sequence: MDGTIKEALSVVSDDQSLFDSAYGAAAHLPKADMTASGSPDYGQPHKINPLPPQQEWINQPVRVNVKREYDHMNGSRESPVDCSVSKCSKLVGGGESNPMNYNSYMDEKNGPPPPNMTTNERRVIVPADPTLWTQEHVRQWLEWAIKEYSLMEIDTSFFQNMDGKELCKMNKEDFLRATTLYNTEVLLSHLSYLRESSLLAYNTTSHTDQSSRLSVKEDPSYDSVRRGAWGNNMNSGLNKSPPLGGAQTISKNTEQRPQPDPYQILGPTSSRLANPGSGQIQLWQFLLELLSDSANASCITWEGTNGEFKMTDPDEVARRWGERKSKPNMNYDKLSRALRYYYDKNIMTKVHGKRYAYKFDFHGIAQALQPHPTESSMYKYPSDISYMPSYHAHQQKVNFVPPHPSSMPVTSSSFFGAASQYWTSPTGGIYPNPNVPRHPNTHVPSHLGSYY
How it was run: (§1)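 Binding signal is each hexamer's read frequency for a factor divided by its frequency in the tag-only sample. The factors were GST-fused human transcription factors from yeast, captured on glutathione beads, DNA-barcoded and pooled with that sample. Pools were incubated with 200 nmole of a random double-stranded 16-mer DNA library in Tris/NaCl/DTT/glycerol buffer at room temperature for 30 min, then washed, crosslinked with 0.1% formaldehyde, proximity-ligated with BsaI/T4 ligase (1 h, 37 °C), PCR-amplified and sequenced on an Illumina NextSeq500.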

[2] = target: T2, ELK1 (Homo sapiens, UniProt P19419 1-428)
T2 sequence: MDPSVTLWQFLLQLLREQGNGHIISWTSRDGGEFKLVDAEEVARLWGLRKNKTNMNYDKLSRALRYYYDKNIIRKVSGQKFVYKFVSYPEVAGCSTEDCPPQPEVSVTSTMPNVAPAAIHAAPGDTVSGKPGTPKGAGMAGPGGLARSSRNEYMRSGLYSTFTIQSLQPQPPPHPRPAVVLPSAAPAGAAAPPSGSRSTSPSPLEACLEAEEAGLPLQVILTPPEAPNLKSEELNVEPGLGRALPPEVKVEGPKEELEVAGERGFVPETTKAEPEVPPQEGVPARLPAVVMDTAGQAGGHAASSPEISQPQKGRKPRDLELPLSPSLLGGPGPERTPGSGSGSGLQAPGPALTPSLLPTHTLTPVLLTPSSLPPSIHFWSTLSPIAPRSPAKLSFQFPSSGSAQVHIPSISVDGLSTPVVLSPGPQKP
How it was run: as §1

[3] = target: T3, GABPA (Homo sapiens, UniProt Q06546 1-454)
T3 sequence: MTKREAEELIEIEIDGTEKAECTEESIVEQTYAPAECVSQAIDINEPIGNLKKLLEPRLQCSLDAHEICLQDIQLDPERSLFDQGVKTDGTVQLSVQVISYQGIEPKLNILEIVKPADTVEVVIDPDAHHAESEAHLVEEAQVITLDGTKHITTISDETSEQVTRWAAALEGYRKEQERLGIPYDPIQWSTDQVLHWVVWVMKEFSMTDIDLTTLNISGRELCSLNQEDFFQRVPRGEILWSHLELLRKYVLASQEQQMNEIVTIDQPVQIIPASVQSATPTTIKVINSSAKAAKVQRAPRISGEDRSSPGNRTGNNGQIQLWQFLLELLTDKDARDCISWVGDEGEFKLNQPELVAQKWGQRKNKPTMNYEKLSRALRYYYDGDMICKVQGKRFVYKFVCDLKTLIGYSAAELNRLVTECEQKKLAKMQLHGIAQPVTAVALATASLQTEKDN
How it was run: as §1

[4] = target: T4, ERG (Homo sapiens, UniProt P11308 1-479)
T4 sequence: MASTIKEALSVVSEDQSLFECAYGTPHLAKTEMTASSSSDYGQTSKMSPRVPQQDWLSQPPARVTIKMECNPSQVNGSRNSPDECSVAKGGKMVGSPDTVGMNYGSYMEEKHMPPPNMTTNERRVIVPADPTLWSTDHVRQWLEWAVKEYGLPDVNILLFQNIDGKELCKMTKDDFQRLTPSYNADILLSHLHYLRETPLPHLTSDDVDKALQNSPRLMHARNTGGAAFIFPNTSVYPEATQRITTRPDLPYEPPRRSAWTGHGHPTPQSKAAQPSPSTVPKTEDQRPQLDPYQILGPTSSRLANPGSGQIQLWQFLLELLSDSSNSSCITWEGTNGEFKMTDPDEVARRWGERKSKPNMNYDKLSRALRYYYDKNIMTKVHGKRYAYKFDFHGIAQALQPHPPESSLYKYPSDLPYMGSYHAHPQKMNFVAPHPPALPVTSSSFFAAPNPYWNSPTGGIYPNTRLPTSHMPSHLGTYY
How it was run: as §1

[5] = target: ELF1 (Homo sapiens, UniProt P32519 1-619)
How it was run: as §1

[6] = target: T5, EHF (Homo sapiens, UniProt Q9NZC4 1-300)
T5 sequence: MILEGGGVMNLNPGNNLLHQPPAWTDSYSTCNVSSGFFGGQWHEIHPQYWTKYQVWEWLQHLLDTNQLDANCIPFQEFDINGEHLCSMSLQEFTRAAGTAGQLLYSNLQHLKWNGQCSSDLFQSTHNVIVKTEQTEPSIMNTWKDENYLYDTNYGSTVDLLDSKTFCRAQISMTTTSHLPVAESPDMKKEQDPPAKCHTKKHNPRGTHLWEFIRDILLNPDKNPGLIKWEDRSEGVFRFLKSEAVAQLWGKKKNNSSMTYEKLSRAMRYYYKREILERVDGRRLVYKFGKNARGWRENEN
How it was run: as §1

[7] = target: SPI1 (Homo sapiens, UniProt P17947 1-270)
How it was run: as §1

[8] = target: SPIB (Homo sapiens, UniProt Q01892 1-262)
How it was run: as §1

[9] = target: T6, ELK3 (Homo sapiens, UniProt P41970 1-407)
T6 sequence: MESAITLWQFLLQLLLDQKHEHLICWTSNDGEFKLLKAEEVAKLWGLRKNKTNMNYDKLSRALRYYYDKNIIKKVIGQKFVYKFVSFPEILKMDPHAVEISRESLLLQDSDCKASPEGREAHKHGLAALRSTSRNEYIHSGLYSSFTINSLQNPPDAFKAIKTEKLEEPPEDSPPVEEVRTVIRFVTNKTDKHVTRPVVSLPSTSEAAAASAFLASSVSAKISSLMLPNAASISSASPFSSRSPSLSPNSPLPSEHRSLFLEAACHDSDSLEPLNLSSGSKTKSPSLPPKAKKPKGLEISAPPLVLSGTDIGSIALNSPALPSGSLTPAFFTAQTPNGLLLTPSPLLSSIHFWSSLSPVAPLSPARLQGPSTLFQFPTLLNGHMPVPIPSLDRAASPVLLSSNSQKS
How it was run: as §1

Chain of SPIB (Q01892 whole entry): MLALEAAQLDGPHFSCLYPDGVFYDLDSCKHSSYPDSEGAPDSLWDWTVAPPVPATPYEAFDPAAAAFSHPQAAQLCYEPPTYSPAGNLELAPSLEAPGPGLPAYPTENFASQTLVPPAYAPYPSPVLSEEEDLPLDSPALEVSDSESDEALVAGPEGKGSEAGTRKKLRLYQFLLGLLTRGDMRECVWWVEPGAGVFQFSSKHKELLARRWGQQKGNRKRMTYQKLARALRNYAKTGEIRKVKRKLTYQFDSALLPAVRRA
Chain of ELF1 (P32519 whole entry): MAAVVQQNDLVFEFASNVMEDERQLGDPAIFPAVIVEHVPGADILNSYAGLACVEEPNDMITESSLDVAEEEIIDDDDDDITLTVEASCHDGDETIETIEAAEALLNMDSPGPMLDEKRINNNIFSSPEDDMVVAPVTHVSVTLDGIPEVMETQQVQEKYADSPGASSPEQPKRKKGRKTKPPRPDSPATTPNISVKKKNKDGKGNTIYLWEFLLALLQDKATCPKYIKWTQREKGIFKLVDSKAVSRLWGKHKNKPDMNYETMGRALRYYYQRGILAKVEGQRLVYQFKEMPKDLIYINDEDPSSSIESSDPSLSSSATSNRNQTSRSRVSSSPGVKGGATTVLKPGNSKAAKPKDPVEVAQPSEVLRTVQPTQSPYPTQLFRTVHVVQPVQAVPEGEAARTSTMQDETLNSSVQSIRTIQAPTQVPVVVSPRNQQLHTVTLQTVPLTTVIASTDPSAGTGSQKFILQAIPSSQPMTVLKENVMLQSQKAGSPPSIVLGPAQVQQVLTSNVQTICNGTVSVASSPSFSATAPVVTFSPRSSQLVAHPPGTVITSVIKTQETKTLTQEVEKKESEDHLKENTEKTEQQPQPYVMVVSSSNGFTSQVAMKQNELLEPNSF

Row | Sequence | binding signal [1] | binding signal [2] | binding signal [3] | binding signal [4] | binding signal [5] | binding signal [6] | binding signal [7] | binding signal [8] | binding signal [9]
1 | ATGGAT | 1.06 fold enrichment (6-mer frequency, TF over GST control) | 1.11 fold enrichment (6-mer frequency, TF over GST control) | 1.18 fold enrichment (6-mer frequency, TF over GST control) | 1.08 fold enrichment (6-mer frequency, TF over GST control) | 1.04 fold enrichment (6-mer frequency, TF over GST control) | 1.09 fold enrichment (6-mer frequency, TF over GST control) | 1.06 fold enrichment (6-mer frequency, TF over GST control) | 1.14 fold enrichment (6-mer frequency, TF over GST control) | 1.2 fold enrichment (6-mer frequency, TF over GST control)
2 | GATGCT | 1.18 fold enrichment (6-mer frequency, TF over GST control) | 1.11 fold enrichment (6-mer frequency, TF over GST control) | 1.14 fold enrichment (6-mer frequency, TF over GST control) | 1.12 fold enrichment (6-mer frequency, TF over GST control) | 1.12 fold enrichment (6-mer frequency, TF over GST control) | 1.25 fold enrichment (6-mer frequency, TF over GST control) | 1.23 fold enrichment (6-mer frequency, TF over GST control) | 1.22 fold enrichment (6-mer frequency, TF over GST control) | 1.2 fold enrichment (6-mer frequency, TF over GST control)
3 | CCATAT | 1.23 fold enrichment (6-mer frequency, TF over GST control) | 1.24 fold enrichment (6-mer frequency, TF over GST control) | 1.19 fold enrichment (6-mer frequency, TF over GST control) | 1.37 fold enrichment (6-mer frequency, TF over GST control) | 1.22 fold enrichment (6-mer frequency, TF over GST control) | 1.22 fold enrichment (6-mer frequency, TF over GST control) | 1.16 fold enrichment (6-mer frequency, TF over GST control) | 1.26 fold enrichment (6-mer frequency, TF over GST control) | 1.26 fold enrichment (6-mer frequency, TF over GST control)
4 | CTTAGG | 1.1 fold enrichment (6-mer frequency, TF over GST control) | 1.12 fold enrichment (6-mer frequency, TF over GST control) | 1.15 fold enrichment (6-mer frequency, TF over GST control) | 1.19 fold enrichment (6-mer frequency, TF over GST control) | 1.17 fold enrichment (6-mer frequency, TF over GST control) | 1.14 fold enrichment (6-mer frequency, TF over GST control) | 1.09 fold enrichment (6-mer frequency, TF over GST control) | 1.08 fold enrichment (6-mer frequency, TF over GST control) | 1.05 fold enrichment (6-mer frequency, TF over GST control)
5 | CGTATT | 1.24 fold enrichment (6-mer frequency, TF over GST control) | 1.18 fold enrichment (6-mer frequency, TF over GST control) | 1.12 fold enrichment (6-mer frequency, TF over GST control) | 1.15 fold enrichment (6-mer frequency, TF over GST control) | 1.11 fold enrichment (6-mer frequency, TF over GST control) | 1.12 fold enrichment (6-mer frequency, TF over GST control) | 1.17 fold enrichment (6-mer frequency, TF over GST control) | 1.24 fold enrichment (6-mer frequency, TF over GST control) | 1.38 fold enrichment (6-mer frequency, TF over GST control)
6 | TCTCTT | 1.52 fold enrichment (6-mer frequency, TF over GST control) | 1.34 fold enrichment (6-mer frequency, TF over GST control) | 1.45 fold enrichment (6-mer frequency, TF over GST control) | 1.27 fold enrichment (6-mer frequency, TF over GST control) | 1.47 fold enrichment (6-mer frequency, TF over GST control) | 1.41 fold enrichment (6-mer frequency, TF over GST control) | 1.32 fold enrichment (6-mer frequency, TF over GST control) | 1.38 fold enrichment (6-mer frequency, TF over GST control) | 1.31 fold enrichment (6-mer frequency, TF over GST control)
7 | AATGAT | 1.08 fold enrichment (6-mer frequency, TF over GST control) | 1.22 fold enrichment (6-mer frequency, TF over GST control) | 1.15 fold enrichment (6-mer frequency, TF over GST control) | 1.14 fold enrichment (6-mer frequency, TF over GST control) | 1.19 fold enrichment (6-mer frequency, TF over GST control) | 1.2 fold enrichment (6-mer frequency, TF over GST control) | 1.16 fold enrichment (6-mer frequency, TF over GST control) | 1.12 fold enrichment (6-mer frequency, TF over GST control) | 1.19 fold enrichment (6-mer frequency, TF over GST control)
